Source: PubChem BioAssay
The list is not random: actives were taken first. Their share in the collection is about 0.37%.
HRas wt GTP bind – human HRas wildtype GTP binding, change in either direction. P01112. GST-Ras wt beads, Bodipy-FL-GTP binding, flow cytometry; actives lie on both sides. GTP binding activity, % at 10 µM. 0.14% of 190,000 active;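 active = GTP binding activity at least 20% away from the 100% baseline, either lowered as inhibitor or raised as activator; inconclusive = flagged as likely green fluorescent, judged across all proteins in the well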;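 note: 0% = unlabeled GTP competition control and 100% = no-compound control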
Target sequence (P01112 whole entry, looked up): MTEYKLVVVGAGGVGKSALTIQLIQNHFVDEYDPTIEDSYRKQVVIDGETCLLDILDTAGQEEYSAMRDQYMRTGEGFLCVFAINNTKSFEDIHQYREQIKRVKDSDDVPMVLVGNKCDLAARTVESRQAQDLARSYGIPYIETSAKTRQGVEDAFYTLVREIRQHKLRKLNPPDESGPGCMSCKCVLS
Rab2 wt GTP – changes GTP binding to wildtype dog Rab2A, up or down. AID 760. P61105. GTP binding activity, % at 10 µM. 0.19% of 190,000 active. GST-Rab2 wt beads, Bodipy-GTP binding, flow cytometry;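 active = GTP binding activity at least 20 points away from 100%, either lowered or raised; inconclusive = signal likely due to the compound's own green fluorescence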;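 note: 0% = beads with excess unlabeled GTP and 100% = no-compound control corrected for plate trend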
Rac1 wt GTP bind – human Rac1 wildtype GTP binding, inhibitors and activators. P63000. GST-Rac1 beads, fluorescent GTP binding, flow cytometry; actives lie on both sides; 0 = cold GTP competed, 100 = untreated. GTP binding activity (% of control), % at 10 µM. 0.27% of 190,000 active;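 active = GTP binding activity at least 20 points away from the 100% control level, either lower or higher; inconclusive = compound flagged as likely green fluorescent, judged across all proteins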
Rab7 wt GTP bind – alters GTP binding to wildtype dog Rab7. 0.055% of 190,000 active. GTP binding activity (percent of control), % at 10 µM. GST-Rab7 beads, fluorescent GTP binding, flow cytometry; actives lie on both sides; untreated = 100%, excess cold GTP = 0%. AID 758;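 active = fluorescent GTP binding to Rab7 beads changed by at least 20 points from the 100% baseline, either direction, mostly lower; inconclusive = compound itself probably fluorescent, or too few beads counted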;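 note: median green fluorescence of bound Bodipy-FL-GTP per Rab7 bead population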
Rac1 mut GTP – human Rac1 activated mutant GTP binding change | P63000 | GST-Rac1 activated beads, fluorescent GTP binding, flow cytometry; actives lie on both sides; 100% means binding = to untreated wells | percent activity (GTP binding), % at 10 µM | 0.11% of 190,000 active | AID 764;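 active = GTP binding at least 20 percentage points away from the 100% baseline, in either direction, so actives lie on both sides; inconclusive = Compound likely fluorescent itself, or too few beads counted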
Cdc42 wt GTP – human Cdc42 wildtype GTP binding change, either direction; GST-Cdc42 beads, Bodipy-GTP binding, flow cytometry; actives lie on both sides; percent activity (GTP binding), % at 10 µM; 0.2% of 190,000 active; AID 761;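 active = percent activity GTP binding at least 20 points away from the 100% baseline, either down as inhibitor or up as activator; inconclusive = compound flagged as likely green fluorescent from well-wide comparison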;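 note: median bead fluorescence of bound Bodipy-FL-GTP at 100 nM; 0% = excess unlabeled GTP control and 100% = no compound control; below 100% means less GTP binding so inhibitor and above means activator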
Target sequence (P60953 whole entry, looked up): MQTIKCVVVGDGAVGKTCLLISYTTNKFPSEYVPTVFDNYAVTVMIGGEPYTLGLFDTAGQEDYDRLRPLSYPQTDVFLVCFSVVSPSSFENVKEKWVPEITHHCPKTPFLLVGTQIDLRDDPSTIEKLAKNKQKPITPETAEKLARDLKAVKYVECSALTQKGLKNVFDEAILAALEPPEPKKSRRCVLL
Numbers without * were called inactive; ? = inconclusive; [ ] = remark or other dose.

SMILES | HRas wt GTP bind | Rab2 wt GTP | Rac1 wt GTP bind | Rab7 wt GTP bind | Rac1 mut GTP | Cdc42 wt GTP
CCCc1ccccc1OCCNC(=O)c1cc(=O)n(C)c(=O)n1C | 99 | 98 | 101 | 109 | 97 | 96
CCCC(C)c1nnc(NC(=O)CN2C(=O)c3ccccc3C2=O)s1 (stereo not given) | 95 | 94 | 95 | 103 | 93 | 90
CCN1C(=O)C(CC(=O)Nc2ccc(Br)cc2)N(CCCc2ccccc2)C1=S (stereo not given) | 95 | 98 | 96 | 100 | 96 | 97
Cc1nn(-c2ccccc2)c2sc(-c3nnc(SCC(=O)O)o3)cc12 | 96 | 96 | 96 | 99 | 93 | 93
CCOC(=O)C1=NN(c2ccc(C)cc2)CC1C(=O)OC (stereo not given) | 96 | 97 | 123*[activator] | 95 | 97 | 118
COC(=O)c1ccccc1NC(=O)CSCC(=O)Nc1ccccc1OC | 95 | 95 | 96 | 76* | 97 | 99
FC(F)(F)c1cccc(NC(=S)NNC(=S)NCc2ccccc2)c1 | 86 | 84 | 80 | 86 | 80* | 81
Cn1c(O)c(C2=c3ccccc3=NC2=O)[nH]c1=S | 87 | 85 | 79* | 94 | 90 | 90
CC(=O)NNc1nc(-c2ccccc2)c2cc(Br)ccc2n1 | 100 | 102 | 105 | 100 | 98 | 101
Cc1cc(NS(=O)(=O)c2ccc(NC(=O)c3cc4c(=O)n5ccccc5nc4s3)cc2)nc(C)n1 | 82 | 80 | 83 | 104 | 85 | 76*
NC(=S)N=Nc1c(O)[nH]c2ccccc12 | 86 | 84 | 87 | 95 | 96 | 92
COc1cc(/C=N/NC(=O)C(Cc2c[nH]c3ccccc23)NC(=O)OCC(C)C)cc([N+](=O)[O-])c1O (stereo not given) | 88 | 87 | 88 | 91 | 88 | 89
CCOC(=O)c1c(CSc2ccccc2)n(C)c2cc(Br)c(OCC(O)CNC(CO)(CO)CO)cc12 (stereo not given) | 113 | 107 | 120*[activator] | 104 | 113 | 113
C/C(=C1/SC(=S)N(CCC(=O)O)C1=O)c1ccc(O)cc1 | 88 | 85 | 92 | 86 | 77* | 85
CC(C)CN=Cc1c(O)c([N+](=O)[O-])cc2oc3c(c12)CCCC3 | 97 | 94 | 97 | 95 | 94 | 97
CCn1c2ccccc2c2cc(NC(=O)CC(C)=O)ccc21 | 99 | 97 | 101 | 99 | 102 | 102
N#CC(c1ccc(Cl)nn1)c1ccc(Cl)cc1Cl (stereo not given) | 108 | 108 | 121*[activator] | 105 | 99 | 112
O=C(Nc1cccc(O)c1)c1ccccc1 | 104 | 104 | 102 | 106 | 100 | 103
O=c1cc(N2CCc3ccccc3C2)[nH]c(=O)n1-c1ccc(Cl)cc1 | 102 | 104 | 121*[activator] | 101 | 103 | 102
Cc1ccc(-c2nn(-c3ccccc3)cc2C(=O)OCC(=O)Nc2ncc(Cl)cc2Cl)cc1 | 103 | 100 | 104 | 100 | 100 | 103
O=C(C1CCCO1)N1CCN(C(=S)Nc2ccccc2C(F)(F)F)CC1 (stereo not given) | 117 | 125*[activator] | 109 | 108 | 104 | 108
COc1ccc(-n2c(NC(=O)c3ccc(Br)o3)c(C#N)c3nc4ccccc4nc32)cc1 | 81 | 79* | 79* | 85 | 79* | 77*
CCCSc1nc2c3c(sc2c(=O)[nH]1)CC(C)(CC)OC3 (stereo not given) | 96 | 93 | 98 | 97 | 94 | 95
COCCNC(=S)N/N=C1\CC(C)CC(C)(C)C1 (stereo not given) | 96 | 94 | 93 | 96 | 95 | 97
Cc1ccc(OCC(=O)Nc2cc(C(=O)O)cc(C(=O)O)c2)cc1C | 98 | 98 | 101 | 99 | 98 | 100
SMILES | HRas wt GTP bind | Rab2 wt GTP | Rac1 wt GTP bind | Rab7 wt GTP bind | Rac1 mut GTP | Cdc42 wt GTP
N#Cc1c(=O)c2nc(NCCCO)ncc2n2c(=O)c3ccccc3[nH]c12 | 91 | 86 | 103 | 96 | 93 | 84
COc1ccccc1NC(=O)CN(c1ccc(C)cc1)S(=O)(=O)c1c(C)n[nH]c1C | 99 | 98 | 103 | 94 | 99 | 98
CC(=O)c1cc2c(cc1NC(=O)c1cccc(S(=O)(=O)N3CCN(C)CC3)c1)OCO2 | 84 | 82 | 78* | 98 | 89 | 83
O=C(Nc1ccccc1)C1=C(c2ccccc2)S(=O)(=O)CCS1(=O)=O | 90 | 87 | 87 | 98 | 81 | 77*
CCc1ccccc1NC(=O)Cn1nc(C(F)(F)F)cc1C1CC1 | 96 | 94 | 93 | 97 | 94 | 93
CCOC(=O)c1c(NC(=O)C(=O)N/N=C/c2ccc(OCC)cc2)sc2c1CCCCC2 | 102 | 99 | 104 | 97 | 99 | 97
COc1cccc(Nc2c(F)c(F)c(F)c(F)c2C(=O)O)c1 | 113 | 113 | 131*[activator] | 113 | 116 | 123*[activator]
COc1ccccc1N1C(=O)C2C(c3ccc(F)cc3)NN(C(=O)c3ccc(C)cc3)C2C1=O (stereo not given) | 96 | 95 | 99 | 88 | 97 | 96
Cc1ccc(Nc2c(F)c(F)c(F)c(F)c2C(=O)O)cc1 | 117 | 127*[activator] | 141*[activator] | 119 | 130*[activator] | 128*[activator]
COc1ccc2nc(-n3c(O)c(C4=c5ccccc5=NC4=O)[nH]c3=S)sc2c1 | 91 | 89 | 92 | 94 | 91 | 93
NC(=O)c1c(NC(=O)c2cnccn2)sc2c1CCCC2 | 83 | 80 | 70* | 87 | 85 | 82
CCCc1nc2oc3c(=O)[nH]cnc3c2c2c1CCCC2 | 82 | 81 | 79* | 93 | 85 | 82
CCC(C)(C)NC(=O)c1ccc2c(c1)N(CC(=O)OC)C(=O)C(C)(C)O2 | 103 | 103 | 120*[activator] | 100 | 101 | 107
COc1cc(/C=N/Nc2nnc3c(n2)[nH]c2ccccc23)ccc1O | 83 | 79* | 86 | 85 | 93 | 94
Cc1cc(C)nc(NS(=O)(=O)c2ccc(N/C=C/C(=O)c3ccc(Cl)cc3)cc2)n1 | 98 | 98 | 99 | 100 | 99 | 99
Cc1ccc(-c2ccc(/C=C3\SC(N4CCOCC4)=NC3=O)o2)cc1 | 85 | 88 | 76* | 90 | 90 | 87
O=C(O)c1ccccc1COc1ccccc1Cl | 108 | 108 | 119 | 109 | 110 | 109
COc1cc([N+](=O)[O-])cc(/C=N/NC(=O)c2ccc(NC(=O)c3ccc(C)cc3)cc2)c1O | 80 | 78* | 81 | 83 | 80 | 83
Cc1ccc(-c2nc3cccnc3s2)cc1NC(=O)C1c2ccccc2Oc2ccccc21 | 102 | 100 | 100 | 103 | 95 | 99
Cc1ccc(C)c(N2CCN(C(=O)CN(C)S(=O)(=O)c3ccc4c(c3)CCC(=O)N4)CC2)c1 | 82 | 77* | 79* | 84 | 80 | 76*
Fc1cccc(Nc2ncnc3[nH]ncc23)c1 | 87 | 88 | 79* | 104 | 91 | 88
